# Source: ChEMBL document CHEMBL3988442, “University of Dundee, Small-Polar-MMV Screening Library” (2021)
# For some of these results: Measured potencies and affinities stand elsewhere.
# Tests used:
# Design in all cases: scale not given: direction of the effect not stated beside the values
# [1] = molecular target: Protein translocase subunit SecA (Escherichia coli (strain K12)) (UniProt P10408); experiment: Assay to Identify E. coli SecA ATPase Inhibitors; assay type: functional; conditions: 30 µM
# Sequence of Protein translocase subunit SecA (Escherichia coli (strain K12)) (P10408 whole entry): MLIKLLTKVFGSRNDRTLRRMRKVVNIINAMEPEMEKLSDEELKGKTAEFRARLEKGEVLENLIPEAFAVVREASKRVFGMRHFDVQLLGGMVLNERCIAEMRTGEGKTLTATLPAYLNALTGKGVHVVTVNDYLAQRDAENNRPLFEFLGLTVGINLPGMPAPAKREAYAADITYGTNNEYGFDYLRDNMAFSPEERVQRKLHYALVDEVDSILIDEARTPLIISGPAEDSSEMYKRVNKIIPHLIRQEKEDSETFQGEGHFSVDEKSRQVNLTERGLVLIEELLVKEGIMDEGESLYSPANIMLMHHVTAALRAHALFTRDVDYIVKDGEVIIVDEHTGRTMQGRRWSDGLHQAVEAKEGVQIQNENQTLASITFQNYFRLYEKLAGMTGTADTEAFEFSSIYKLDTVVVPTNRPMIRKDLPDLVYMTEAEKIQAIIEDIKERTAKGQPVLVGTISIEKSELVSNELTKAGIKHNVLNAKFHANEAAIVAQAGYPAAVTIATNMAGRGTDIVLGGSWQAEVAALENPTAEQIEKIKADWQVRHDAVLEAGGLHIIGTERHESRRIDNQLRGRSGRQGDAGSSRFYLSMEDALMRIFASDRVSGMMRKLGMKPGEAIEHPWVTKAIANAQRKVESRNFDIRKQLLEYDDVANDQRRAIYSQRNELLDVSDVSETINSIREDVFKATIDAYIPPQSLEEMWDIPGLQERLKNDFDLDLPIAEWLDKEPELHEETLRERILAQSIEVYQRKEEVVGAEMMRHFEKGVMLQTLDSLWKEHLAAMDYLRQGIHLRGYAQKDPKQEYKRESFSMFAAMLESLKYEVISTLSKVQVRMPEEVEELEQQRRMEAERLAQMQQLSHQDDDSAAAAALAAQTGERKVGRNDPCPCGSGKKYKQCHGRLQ
# [2] = molecular target: T1, Ubiquitin-activating enzyme e1, putative (Leishmania donovani (strain BPK282A1)) (UniProt E9BSI1); experiment: Leishmania donovani Ubiquitin Activating Enzyme (LdE1); assay type: functional; conditions: 30 µM
# T1 sequence (whole entry): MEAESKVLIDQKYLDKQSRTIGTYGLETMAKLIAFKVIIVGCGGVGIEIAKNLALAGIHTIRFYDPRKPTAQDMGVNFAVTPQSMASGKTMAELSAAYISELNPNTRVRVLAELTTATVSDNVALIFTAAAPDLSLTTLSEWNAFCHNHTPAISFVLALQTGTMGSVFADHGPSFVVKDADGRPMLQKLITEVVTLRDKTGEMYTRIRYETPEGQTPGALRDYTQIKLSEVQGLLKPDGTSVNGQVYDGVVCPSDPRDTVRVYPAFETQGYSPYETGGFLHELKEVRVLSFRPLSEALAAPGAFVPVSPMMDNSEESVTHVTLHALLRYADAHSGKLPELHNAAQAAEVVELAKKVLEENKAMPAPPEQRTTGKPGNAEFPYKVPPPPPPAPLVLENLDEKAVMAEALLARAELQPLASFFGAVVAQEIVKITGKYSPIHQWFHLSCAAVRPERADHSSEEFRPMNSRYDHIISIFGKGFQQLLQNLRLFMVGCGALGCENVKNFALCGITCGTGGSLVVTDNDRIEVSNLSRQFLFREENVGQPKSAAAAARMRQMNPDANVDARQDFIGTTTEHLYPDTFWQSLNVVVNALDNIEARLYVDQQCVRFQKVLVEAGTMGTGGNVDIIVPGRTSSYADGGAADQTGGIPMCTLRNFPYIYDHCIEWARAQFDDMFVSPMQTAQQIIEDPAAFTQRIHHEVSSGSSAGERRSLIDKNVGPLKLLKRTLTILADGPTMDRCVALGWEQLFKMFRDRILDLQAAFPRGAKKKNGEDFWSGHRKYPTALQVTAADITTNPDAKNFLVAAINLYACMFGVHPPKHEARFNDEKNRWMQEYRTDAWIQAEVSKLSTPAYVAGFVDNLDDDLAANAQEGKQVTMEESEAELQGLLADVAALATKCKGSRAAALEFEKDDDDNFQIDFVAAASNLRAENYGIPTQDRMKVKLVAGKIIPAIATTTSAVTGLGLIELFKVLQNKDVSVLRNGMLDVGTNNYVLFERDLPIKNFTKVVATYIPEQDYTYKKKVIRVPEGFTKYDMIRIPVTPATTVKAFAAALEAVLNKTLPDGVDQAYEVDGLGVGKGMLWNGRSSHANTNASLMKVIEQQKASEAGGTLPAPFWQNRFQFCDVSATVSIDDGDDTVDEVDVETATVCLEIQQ
# [3] = molecular target: AMP-activated protein kinase, AMPK (Homo sapiens) (UniProt P54646+O43741+P54619+Q9UGJ0+Q9Y478+Q13131+Q9UGI9); experiment: AMP-dependent Kinase enzyme assay. An in vitro enzyme assay that detects ADP turnover that is directly proportional to AMPK activity. This uses naive AMPK that is activated during the assay with MK-8722; assay type: functional; conditions: 30 µM
# [4] = molecular target: Sialic acid-binding Ig-like lectin 9 (Homo sapiens) (UniProt Q9Y336); experiment: Hs-Siglec9 ALPHAscreen SOP 20170721; conditions: 10 µM
# Sequence of Sialic acid-binding Ig-like lectin 9 (Homo sapiens) (Q9Y336 whole entry): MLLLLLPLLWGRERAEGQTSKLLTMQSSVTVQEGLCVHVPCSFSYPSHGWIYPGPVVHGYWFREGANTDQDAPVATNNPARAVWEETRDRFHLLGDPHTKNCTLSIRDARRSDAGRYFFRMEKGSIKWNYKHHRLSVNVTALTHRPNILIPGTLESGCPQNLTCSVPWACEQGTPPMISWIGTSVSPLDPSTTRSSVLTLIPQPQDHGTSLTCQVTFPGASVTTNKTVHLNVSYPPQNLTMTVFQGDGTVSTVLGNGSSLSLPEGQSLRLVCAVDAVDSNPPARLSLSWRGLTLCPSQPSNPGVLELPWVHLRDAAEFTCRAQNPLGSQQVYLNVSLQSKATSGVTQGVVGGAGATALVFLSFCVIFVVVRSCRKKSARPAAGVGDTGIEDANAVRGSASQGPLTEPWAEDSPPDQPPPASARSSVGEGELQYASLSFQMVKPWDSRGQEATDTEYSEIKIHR
# Trypanosoma cruzi = experiment: Trypanosoma cruzi phosphomannomutase and mannose-1-phosphate guanylyltransferase assay; assay type: functional; conditions: 10 µM
# [5] = molecular target: T2, Arginase-2, mitochondrial (Homo sapiens) (UniProt P78540); experiment: in vitro enzyme assay to detect the production of urea directly proportional to the activity of Arginase II; assay type: functional; conditions: 33.3 µM; note: in the data most compounds retested in dose-response had high values
# T2 sequence (whole entry): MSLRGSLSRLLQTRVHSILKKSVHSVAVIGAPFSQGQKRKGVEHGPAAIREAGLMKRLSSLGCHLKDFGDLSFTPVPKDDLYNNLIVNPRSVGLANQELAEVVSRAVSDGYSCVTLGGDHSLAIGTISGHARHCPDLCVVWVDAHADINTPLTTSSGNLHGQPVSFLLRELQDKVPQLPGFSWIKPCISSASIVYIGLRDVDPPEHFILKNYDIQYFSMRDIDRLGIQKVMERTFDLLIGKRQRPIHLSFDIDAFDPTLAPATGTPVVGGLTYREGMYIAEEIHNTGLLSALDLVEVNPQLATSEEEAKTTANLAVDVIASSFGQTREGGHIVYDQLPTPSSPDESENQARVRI
# [6] = molecular target: T3, Proteasome subunit beta (Trypanosoma cruzi) (UniProt O96673); experiment: Trypanosoma cruzi proteasome chymotrypsin-like activity (TcProtChymo) assay.; note: in the data most compounds retested in dose-response had high values; assay type: functional; conditions: 9.37 µM
# T3 sequence (whole entry): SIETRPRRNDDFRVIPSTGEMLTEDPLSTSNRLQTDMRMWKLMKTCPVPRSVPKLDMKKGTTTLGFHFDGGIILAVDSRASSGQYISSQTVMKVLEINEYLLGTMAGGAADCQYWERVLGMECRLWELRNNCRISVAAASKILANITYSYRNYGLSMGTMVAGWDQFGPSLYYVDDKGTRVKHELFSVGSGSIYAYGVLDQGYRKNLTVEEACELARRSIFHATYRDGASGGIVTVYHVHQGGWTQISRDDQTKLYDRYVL
# Homo sapiens = species: Homo sapiens; experiment: To identify inhibition of the IFN signalling (Jak-Stat) pathway via expression of an eGFP reporter gene under the control of an IFN-stimulated response element (ISRE) containing MxA promoter.; assay type: functional; conditions: 30 µM
# [7] = molecular target: T4, Tyrosyl-tRNA synthetase, putative (Trypanosoma cruzi (strain CL Brener)) (UniProt Q4DSP6); experiment: Trypanosoma cruzi tyrosyl tRNA synthetase (TcYRS) _High Tyrosine SOP; assay type: functional; conditions: 30 µM; note: in the data most compounds retested in dose-response had high values
# T4 sequence (whole entry): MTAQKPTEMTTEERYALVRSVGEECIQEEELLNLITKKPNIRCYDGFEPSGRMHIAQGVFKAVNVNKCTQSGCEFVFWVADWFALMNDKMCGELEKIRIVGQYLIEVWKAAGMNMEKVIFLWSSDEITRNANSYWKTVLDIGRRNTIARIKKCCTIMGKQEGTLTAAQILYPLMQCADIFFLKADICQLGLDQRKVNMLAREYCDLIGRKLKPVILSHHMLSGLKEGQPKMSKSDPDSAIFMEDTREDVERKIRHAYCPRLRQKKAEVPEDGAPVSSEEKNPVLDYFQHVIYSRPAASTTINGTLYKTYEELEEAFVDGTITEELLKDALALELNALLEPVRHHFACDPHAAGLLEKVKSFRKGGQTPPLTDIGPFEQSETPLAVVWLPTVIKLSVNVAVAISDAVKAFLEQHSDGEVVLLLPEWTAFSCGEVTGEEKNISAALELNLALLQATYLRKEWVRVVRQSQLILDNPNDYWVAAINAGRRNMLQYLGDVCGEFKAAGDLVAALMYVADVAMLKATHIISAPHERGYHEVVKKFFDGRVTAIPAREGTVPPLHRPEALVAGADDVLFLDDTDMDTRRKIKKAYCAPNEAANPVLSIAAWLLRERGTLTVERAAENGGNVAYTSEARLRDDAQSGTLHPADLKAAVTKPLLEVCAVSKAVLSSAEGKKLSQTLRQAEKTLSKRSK
# [8] = molecular target: T4, Tyrosyl-tRNA synthetase, putative (Trypanosoma cruzi (strain CL Brener)); experiment: Trypanosoma cruzi tyrosyl tRNA synthetase (TcYRS) SOP; assay type: functional; conditions: 30 µM
# [9] = molecular target: Chromo domain-containing protein 1 (Saccharomyces cerevisiae (strain ATCC 204508 / S288c) (Baker's yeast)) (UniProt P32657); experiment: ScCHD-1 Enzyme Inhibition Assay; assay type: functional; conditions: 30 µM; note: in the data most compounds retested in dose-response had high values
# Sequence of Chromo domain-containing protein 1 (Saccharomyces cerevisiae (strain ATCC 204508 / S288c) (Baker's yeast)) (P32657 whole entry, the tested form may be a part): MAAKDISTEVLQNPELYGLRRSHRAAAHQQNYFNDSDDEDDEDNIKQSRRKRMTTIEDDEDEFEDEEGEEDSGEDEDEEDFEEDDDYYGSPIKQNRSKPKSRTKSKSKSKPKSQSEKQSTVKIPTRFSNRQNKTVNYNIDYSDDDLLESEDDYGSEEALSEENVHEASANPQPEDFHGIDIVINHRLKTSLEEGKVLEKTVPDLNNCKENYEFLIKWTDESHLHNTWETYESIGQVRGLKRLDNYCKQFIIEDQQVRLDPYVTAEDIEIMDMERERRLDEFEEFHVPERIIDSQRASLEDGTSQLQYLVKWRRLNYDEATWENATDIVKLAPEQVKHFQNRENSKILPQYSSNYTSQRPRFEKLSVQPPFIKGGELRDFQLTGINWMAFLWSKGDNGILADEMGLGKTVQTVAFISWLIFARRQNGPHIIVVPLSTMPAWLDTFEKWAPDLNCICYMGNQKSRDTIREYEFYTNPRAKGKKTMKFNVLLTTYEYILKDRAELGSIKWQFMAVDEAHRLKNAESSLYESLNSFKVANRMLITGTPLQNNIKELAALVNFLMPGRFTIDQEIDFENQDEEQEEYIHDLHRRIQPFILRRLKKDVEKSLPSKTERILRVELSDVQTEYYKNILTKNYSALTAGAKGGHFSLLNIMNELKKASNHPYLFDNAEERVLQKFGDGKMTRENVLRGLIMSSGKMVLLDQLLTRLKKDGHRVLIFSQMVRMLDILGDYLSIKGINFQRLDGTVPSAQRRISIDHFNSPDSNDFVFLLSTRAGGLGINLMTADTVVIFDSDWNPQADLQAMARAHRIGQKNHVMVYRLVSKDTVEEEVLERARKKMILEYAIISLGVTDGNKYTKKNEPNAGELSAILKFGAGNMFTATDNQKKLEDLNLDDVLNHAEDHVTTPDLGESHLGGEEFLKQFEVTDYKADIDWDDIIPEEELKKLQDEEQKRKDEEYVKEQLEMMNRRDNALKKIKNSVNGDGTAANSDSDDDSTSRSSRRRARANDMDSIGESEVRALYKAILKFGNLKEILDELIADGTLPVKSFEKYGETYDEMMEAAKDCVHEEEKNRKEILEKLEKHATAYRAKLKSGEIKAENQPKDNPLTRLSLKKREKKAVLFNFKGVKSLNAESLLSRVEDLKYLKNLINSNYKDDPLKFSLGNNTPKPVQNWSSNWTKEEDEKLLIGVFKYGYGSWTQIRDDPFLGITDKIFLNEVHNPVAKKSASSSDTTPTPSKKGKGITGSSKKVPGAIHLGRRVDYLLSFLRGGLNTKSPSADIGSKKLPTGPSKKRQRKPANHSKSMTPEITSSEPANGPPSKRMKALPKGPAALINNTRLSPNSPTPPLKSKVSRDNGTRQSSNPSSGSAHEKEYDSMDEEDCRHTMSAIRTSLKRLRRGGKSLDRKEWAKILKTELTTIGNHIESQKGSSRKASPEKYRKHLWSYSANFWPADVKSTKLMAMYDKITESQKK
SMILES,Percent Effect [1],Percent Effect [2],Percent Effect [3],Percent Effect [4],Percent Effect (Trypanosoma cruzi),Percent Effect [5],Percent Effect [6],Percent Effect (Homo sapiens),Percent Effect [7],Percent Effect [8],Percent Effect [9]
CCc1cccc(N2CCC(NC(=O)c3cc[nH]n3)CC2)c1,-4.19%,6.33%,8.15%,-6.72%,-3.59%,-5.38%,11.2%,28.6%,2.08%,5.06%,-20.9%
O=C(NCc1nnc2n1CCCC2)N(Cc1ccccc1F)C1CC1,-2.88%,5.41%,-1.8%,0.0872%,-2.12%,-2.38%,12.8%,7.52%,0.529%,0%,-4.24%
Cc1ccsc1CN(Cc1ccccn1)CC(C)C,-2.24%,1.39%,-11.5%,11.7%,4.76%,8.39%,8.95%,-27.8%,7.37%,7.69%,-1.62%
Cc1cnc(Nc2nccnc2C2CCN(C)CC2)s1,3.01%,13.3%,9.68%,-6.36%,-4.92%,0.699%,5.2%,10.5%,7.45%,8.97%,-6.78%
CC(=O)N1CCn2c(C(=O)N(C)C)cnc2C1,-2.73%,5.33%,9.01%,-0.782%,-1.77%,-3.03%,1.32%,5.39%,3.19%,6.41%,-2.05%
CSCC[C@H](NC(=O)Cn1ccc2c(Cl)cccc21)C(=O)O,0.448%,12%,2.92%,2.75%,-3.93%,-6.87%,15.2%,-1.36%,3.17%,7.69%,-6.56%
Cc1cc(C)c(CNC(=O)N(C)CC2CCCCO2)c(=O)[nH]1 (stereo not given),-3.05%,7.89%,2.98%,-2.11%,-8.84%,3.06%,14.2%,30.1%,4.41%,9.76%,-2.04%
CCn1cc(CN(C)C(=O)c2cccc(CCC(C)(C)O)c2)cn1,-5.71%,5.33%,-1.82%,-0.5%,-5.36%,1.04%,15%,9.2%,7.1%,6.17%,-6.76%
CN1CC2(CCN(Cc3ccoc3)CC2)COc2ccccc2S1(=O)=O,-0.535%,2.7%,-0.665%,1.6%,-3.23%,5.21%,14.8%,4.83%,7.53%,13.6%,-2.59%
CN(C)S(=O)(=O)N1CCC(Oc2ccc(C#N)cc2)CC1,-1%,1.39%,2.51%,-6.53%,-6.12%,1.77%,16.8%,17.2%,2.1%,2.56%,-0.203%
O=C(c1ccoc1)N1CCC2(CC1)C(=O)Nc1ccccc12,-2.34%,16.2%,-9.89%,3.61%,2.44%,6.2%,5.06%,37.9%,8.6%,18.5%,-8.75%
Cc1ccc(C2C3=C(COC3=O)Nc3[nH]nc(C)c32)cc1C (stereo not given),-2.97%,9.33%,12.5%,-3.88%,-4.71%,-4.75%,10.7%,30.1%,-22.2%,-23.1%,-11.7%
CNC(=O)CS(=O)(=O)Cc1coc(-c2ccc(OC)cc2)n1,-3.22%,2.7%,-2.86%,-2.16%,-1.35%,-1.91%,12.8%,7.16%,2.65%,-4.88%,-2.91%
OCC1CCCN1c1cc(N2CCN(c3ccccn3)CC2)ncn1 (stereo not given),-1.51%,2.6%,5.09%,12.8%,-1.27%,3.58%,0.889%,13.3%,5.71%,7.06%,-17.6%
CCCC(Nc1c(C#N)c(=O)n(C)c(=O)n1C)c1ccc(F)cc1F (stereo not given),-5.68%,10.1%,0.965%,11%,5.19%,4.18%,0.573%,1.79%,7.39%,13.9%,-4.28%
COCC1COCCC12CCN(CCc1ccccc1)CC2 (stereo not given),-4.75%,2.7%,0.285%,0.939%,6.84%,-3.33%,16.5%,1.25%,6.93%,8.54%,0.841%
CC(=O)N1CCN(CCNS(=O)(=O)c2ccc(C)c(F)c2)CC1,-5.17%,18.4%,-1.98%,-13.7%,3.41%,1.18%,7.96%,3.39%,-1.06%,13%,-13.1%
CC(C)(C)n1cc(C(=O)N2CCN(Cc3ccsc3)CC2)cn1,-3.19%,10.5%,2.2%,9.1%,7.71%,-3.06%,3.51%,-5.26%,6.37%,17.1%,-11%
CCN1CCCC1CN(CCN(C)C)S(=O)(=O)c1ccc(C#N)cc1 (stereo not given),-3.88%,5.48%,-10.9%,21.3%,4.5%,0.909%,3.73%,3.29%,4.3%,15%,-5.33%
Cc1cc(C(=O)N2CC[C@@H]3CN(S(C)(=O)=O)CCO[C@@H]3C2)c(C)o1,-2.68%,13.5%,1.13%,-7.58%,-3.62%,2.87%,25.6%,-7.91%,4.32%,15.4%,-2.64%
